The first experiment concerns LOC_OS01G63280-cb003. Put plainly: thermal shift delta Tm vs DMSO control; higher = stronger stabilization (binding). As to conditions: 12.5 µM; protein concentration 2 µM. In short, it runs like this: (§1)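 Rice kinase domain constructs were expressed in E. coli, purified, and tested by differential scanning fluorimetry with compound added in DMSO. Each well of a 96-well plate held 19.5 μl of 2 μM kinase in 100 mM potassium phosphate pH 7.5, 150 mM NaCl, 10% glycerol and 5 × SYPRO Orange, and fluorescence was read from 25°C to 95°C at 0.05°C/s. The melting temperature shift is the mean of triplicates, taken against protein with DMSO alone after Boltzmann fitting.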
Consider `COc1ccc(CC(=O)Nc2nc3c(s2)CCc2ccccc2-3)cc1OC`, for which the “thermal shift delta Tm” value was 0.2 °C.

`CNS(=O)(=O)Nc1nccc(Cc2c(C)c3ccc(Oc4ncccn4)cc3oc2=O)c1F`: the “thermal shift delta Tm” value amounted to 0.93 °C.

As for `C[C@H](NC(=O)/C(C#N)=C/c1cccc(Br)n1)c1ccccc1`, the “thermal shift delta Tm” value is -4.67 °C.

As for `COc1ccc(COc2cc3oc(=O)c4cc(C(C)O)ccc4c3cc2OC)cc1` (centres undefined) [Palomid 529 (P529)], the “thermal shift delta Tm” value was 0.19 °C.

Turning to `CC(C)(C)Cn1c(N)nc2ccc(-c3[nH]c(C(C)(C)C)nc3-c3ccc(F)cc3)nc21`, the “thermal shift delta Tm” value was -0.16 °C.

Turning to `COc1ccccc1-c1cc(Nc2cccc(CS(N)(=O)=O)c2)ncn1`, the “thermal shift delta Tm” value worked out at 0.28 °C.

As for `Cn1cnc(N)c2ncnc1-2` [3-Methyladenine (3-MA)], the “thermal shift delta Tm” value amounted to 0.22 °C.

For the molecule `C=CC(=O)N[C@H]1CCOC[C@H]1Nc1ncc2cc(-c3c(Cl)c(OC)cc(OC)c3Cl)ccc2n1`, the “thermal shift delta Tm” value was -0.43 °C.

On to `CCS(=O)(=O)Nc1ccc2c(c1)/C(=C(/Nc1ccc(CN3CCCCC3)cc1)c1ccccc1)C(=O)N2` [Hesperadin], for which the “thermal shift delta Tm” value amounted to 1.11 °C.

As for `Cc1cc(Nc2cc(N3CCN(C)CC3)nc(/C=C/c3ccccc3)n2)n[nH]1` [ENMD-2076 L-(+)-Tartaric acid], the “thermal shift delta Tm” value came to 0.86 °C.

Consider `Cc1ccc(F)c(NC(=O)Nc2ccc(-c3cccc4[nH]nc(N)c34)cc2)c1` [Linifanib (ABT-869)], for which the “thermal shift delta Tm” value came out at 4.52 °C.

With `CO[C@H]1C[C@@H]2CC[C@@H](C)[C@@](O)(O2)C(=O)C(=O)N2CCCC[C@H]2C(=O)O[C@H]([C@H](C)C[C@@H]2CC[C@@H](OCCO)[C@H](OC)C2)CC(=O)[C@H](C)/C=C(\C)[C@@H](O)[C@@H](OC)C(=O)[C@H](C)C[C@H](C)/C=C/C=C/C=C/1C` [Everolimus (RAD001)], the “thermal shift delta Tm” value worked out at 0.26 °C.

On to `CCCCCCCCCCCCCCCCn1cc[n+](Cc2ccccc2)c1C`, for which the “thermal shift delta Tm” value is -7.84 °C.

`O=C(/C=C/c1ccc(O)c(O)c1)c1ccc(O)cc1O` [Butein]: the “thermal shift delta Tm” value came out at 17.7 °C.

Consider `NC(=O)c1ncn([C@@H]2O[C@H](CO)[C@@H](O)[C@H]2O)c1N` [AICAR (Acadesine)], for which the “thermal shift delta Tm” value stood at 0.73 °C.

As to `COCCOc1ccc2c(c1)ncn2-c1ccc2cccc(N3CCC(N)CC3)c2n1`, the “thermal shift delta Tm” value worked out at 1.35 °C.

`CCCCCCCCCCCCCCCCCCOP(=O)([O-])OC1CC[N+](C)(C)CC1` [Perifosine (KRX-0401)]: the “thermal shift delta Tm” value is -3.09 °C.

Consider `COc1ccc(-c2ccc3c(N4CCOCC4)nc(N4C[C@@H](C)O[C@@H](C)C4)nc3n2)cc1CO`, for which the “thermal shift delta Tm” value was -0.12 °C.

Take `Cc1cc(Nc2nc(N[C@@H](C)c3ccc(F)cc3)c(C#N)cc2F)n[nH]1`: the “thermal shift delta Tm” value came out at 0.61 °C.

Take `O=c1nc(N2CCOCC2)oc2c(-c3cccc4c3sc3ccccc34)cccc12`: the “thermal shift delta Tm” value was -1.32 °C.

Take `Cn1cc(-c2ccc3nnc(C(F)(F)c4ccc5ncccc5c4)n3n2)cn1`: the “thermal shift delta Tm” value was 0.31 °C.

Take `Cc1cc(C(C)Nc2ccccc2)c2nc(N3CCOCC3)cc(=O)n2c1` (centres undefined): the “thermal shift delta Tm” value is -0.26 °C.

Take `COc1cc(N2CCC(N(C)C)CC2)ccc1Nc1ncc(Cl)c(Nc2ccccc2P(C)(C)=O)n1`: the “thermal shift delta Tm” value is 0.32 °C.

Regarding `CC(C)c1cnn2c(NCc3ccccc3)cc(NCCCCCCN)nc12`, the “thermal shift delta Tm” value came out at 0.24 °C.

For `Cc1cc([C@@H](C)Nc2ccccc2C(=O)O)c2nc(N3CCOCC3)cc(=O)n2c1`, the “thermal shift delta Tm” value worked out at 0.68 °C.

In the case of `CC(C)NC(=O)C1CCC(n2c(NC(=O)c3ccc(F)cc3)nc3ccc(CN4CCC(C(C)(C)O)CC4)cc32)CC1` (centres undefined) [Belizatinib (TSR-011)], the “thermal shift delta Tm” value came out at 0.25 °C.

Turning to `COc1ccc(-c2ccc3ncc4c(c3c2)n(-c2ccc(N3CCNCC3)c(C(F)(F)F)c2)c(=O)n4C)cn1`, the “thermal shift delta Tm” value turned out to be 0.17 °C.

In the case of `CN1CCN(c2ccc3nc(-c4c(N)c5c(F)cccc5[nH]c4=O)[nH]c3c2)CC1` [Dovitinib (TKI-258, CHIR-258)], the “thermal shift delta Tm” value stood at 0.59 °C.

Regarding `NC(=O)c1ccc2nc(-c3ccc(Oc4ccc(Cl)cc4)cc3)[nH]c2c1` [Chk2 Inhibitor II (BML-277)], the “thermal shift delta Tm” value is 0.87 °C.

As to `CC1(C)OCCn2c1nc1c(N3CCOCC3)nc(-c3cnc(N)nc3)nc12`, the “thermal shift delta Tm” value was -0.02 °C.

For `C=CC(=O)Nc1cccc(Nc2nc(Nc3ccc(OCCOC)cc3)ncc2F)c1`, the “thermal shift delta Tm” value came to 0.22 °C.

Turning to `NC(=O)c1cnc(N[C@@H]2CCCC[C@@H]2N)nc1Nc1cccc(-n2nccn2)c1`, the “thermal shift delta Tm” value came out at 0.28 °C.

As to `CNC(=O)c1cc(Oc2ccc3nc(N[C@@H]4CCCC[C@H]4O)sc3c2)ccn1`, the “thermal shift delta Tm” value came to 0.76 °C.

As for `CCn1c2ccccc2c2cc(Nc3ccnc(NCCCN4CCOCC4)n3)ccc21`, the “thermal shift delta Tm” value was 0.29 °C.

As for `CCC(=O)Nc1cccc(Oc2nc(Nc3ccc(N4CCN(C)CC4)cc3OC)ncc2Cl)c1`, the “thermal shift delta Tm” value was determined as 0.16 °C.

For the molecule `CN1CCN(c2nc(C3=C(c4c[nH]c5ccccc45)C(=O)NC3=O)c3ccccc3n2)CC1` [Sotrastaurin], the “thermal shift delta Tm” value was 0.55 °C.

Consider `C=CCc1ccc(O)c(-c2ccc(O)c(CC=C)c2)c1` [Honokiol], for which the “thermal shift delta Tm” value was 1.12 °C.

The test system of the next experiment is LOC_OS01G67340-cb003. The description is as above. As to conditions: 12.5 µM; protein concentration 2 µM. In short, it runs like this:
as §1
For `COc1ccc(CC(=O)Nc2nc3c(s2)CCc2ccccc2-3)cc1OC`, the “thermal shift delta Tm” value is 1.18 °C.

`CNS(=O)(=O)Nc1nccc(Cc2c(C)c3ccc(Oc4ncccn4)cc3oc2=O)c1F`: the “thermal shift delta Tm” value is 0.24 °C.

With `C[C@H](NC(=O)/C(C#N)=C/c1cccc(Br)n1)c1ccccc1`, the “thermal shift delta Tm” value was -1.18 °C.

`COc1ccc(COc2cc3oc(=O)c4cc(C(C)O)ccc4c3cc2OC)cc1` (centres undefined) [Palomid 529 (P529)]: the “thermal shift delta Tm” value was found to be 0.25 °C.

For the molecule `CC(C)(C)Cn1c(N)nc2ccc(-c3[nH]c(C(C)(C)C)nc3-c3ccc(F)cc3)nc21`, the “thermal shift delta Tm” value came to 0.92 °C.

For `COc1ccccc1-c1cc(Nc2cccc(CS(N)(=O)=O)c2)ncn1`, the “thermal shift delta Tm” value came out at 0.81 °C.

In the case of `Cn1cnc(N)c2ncnc1-2` [3-Methyladenine (3-MA)], the “thermal shift delta Tm” value was -0.29 °C.

Take `C=CC(=O)N[C@H]1CCOC[C@H]1Nc1ncc2cc(-c3c(Cl)c(OC)cc(OC)c3Cl)ccc2n1`: the “thermal shift delta Tm” value was -0.17 °C.

In the case of `CCS(=O)(=O)Nc1ccc2c(c1)/C(=C(/Nc1ccc(CN3CCCCC3)cc1)c1ccccc1)C(=O)N2` [Hesperadin], the “thermal shift delta Tm” value amounted to 6.7 °C.

Turning to `Cc1cc(Nc2cc(N3CCN(C)CC3)nc(/C=C/c3ccccc3)n2)n[nH]1` [ENMD-2076 L-(+)-Tartaric acid], the “thermal shift delta Tm” value was found to be 1.45 °C.

With `Cc1ccc(F)c(NC(=O)Nc2ccc(-c3cccc4[nH]nc(N)c34)cc2)c1` [Linifanib (ABT-869)], the “thermal shift delta Tm” value was 2.81 °C.

Turning to `CO[C@H]1C[C@@H]2CC[C@@H](C)[C@@](O)(O2)C(=O)C(=O)N2CCCC[C@H]2C(=O)O[C@H]([C@H](C)C[C@@H]2CC[C@@H](OCCO)[C@H](OC)C2)CC(=O)[C@H](C)/C=C(\C)[C@@H](O)[C@@H](OC)C(=O)[C@H](C)C[C@H](C)/C=C/C=C/C=C/1C` [Everolimus (RAD001)], the “thermal shift delta Tm” value is -0.17 °C.

For `CCCCCCCCCCCCCCCCn1cc[n+](Cc2ccccc2)c1C`, the “thermal shift delta Tm” value was -1.74 °C.

In the case of `O=C(/C=C/c1ccc(O)c(O)c1)c1ccc(O)cc1O` [Butein], the “thermal shift delta Tm” value amounted to 7.74 °C.

With `NC(=O)c1ncn([C@@H]2O[C@H](CO)[C@@H](O)[C@H]2O)c1N` [AICAR (Acadesine)], the “thermal shift delta Tm” value was -0.25 °C.

For `COCCOc1ccc2c(c1)ncn2-c1ccc2cccc(N3CCC(N)CC3)c2n1`, the “thermal shift delta Tm” value came out at 2.25 °C.

In the case of `CCCCCCCCCCCCCCCCCCOP(=O)([O-])OC1CC[N+](C)(C)CC1` [Perifosine (KRX-0401)], the “thermal shift delta Tm” value is -1.14 °C.

With `COc1ccc(-c2ccc3c(N4CCOCC4)nc(N4C[C@@H](C)O[C@@H](C)C4)nc3n2)cc1CO`, the “thermal shift delta Tm” value was -0.53 °C.

As for `Cc1cc(Nc2nc(N[C@@H](C)c3ccc(F)cc3)c(C#N)cc2F)n[nH]1`, the “thermal shift delta Tm” value was -0.08 °C.

Regarding `O=c1nc(N2CCOCC2)oc2c(-c3cccc4c3sc3ccccc34)cccc12`, the “thermal shift delta Tm” value was -1.09 °C.

As to `Cn1cc(-c2ccc3nnc(C(F)(F)c4ccc5ncccc5c4)n3n2)cn1`, the “thermal shift delta Tm” value is -0.37 °C.

Take `Cc1cc(C(C)Nc2ccccc2)c2nc(N3CCOCC3)cc(=O)n2c1` (centres undefined): the “thermal shift delta Tm” value was -0.69 °C.

`COc1cc(N2CCC(N(C)C)CC2)ccc1Nc1ncc(Cl)c(Nc2ccccc2P(C)(C)=O)n1`: the “thermal shift delta Tm” value came out at 1.45 °C.

Take `CC(C)c1cnn2c(NCc3ccccc3)cc(NCCCCCCN)nc12`: the “thermal shift delta Tm” value was -0.22 °C.

`Cc1cc([C@@H](C)Nc2ccccc2C(=O)O)c2nc(N3CCOCC3)cc(=O)n2c1`: the “thermal shift delta Tm” value was -0.15 °C.

In the case of `CC(C)NC(=O)C1CCC(n2c(NC(=O)c3ccc(F)cc3)nc3ccc(CN4CCC(C(C)(C)O)CC4)cc32)CC1` (centres undefined) [Belizatinib (TSR-011)], the “thermal shift delta Tm” value amounted to 2.85 °C.

On to `COc1ccc(-c2ccc3ncc4c(c3c2)n(-c2ccc(N3CCNCC3)c(C(F)(F)F)c2)c(=O)n4C)cn1`, for which the “thermal shift delta Tm” value came out at 1.43 °C.

Regarding `CN1CCN(c2ccc3nc(-c4c(N)c5c(F)cccc5[nH]c4=O)[nH]c3c2)CC1` [Dovitinib (TKI-258, CHIR-258)], the “thermal shift delta Tm” value was found to be 2.72 °C.

Regarding `NC(=O)c1ccc2nc(-c3ccc(Oc4ccc(Cl)cc4)cc3)[nH]c2c1` [Chk2 Inhibitor II (BML-277)], the “thermal shift delta Tm” value was found to be 1.05 °C.

In the case of `CC1(C)OCCn2c1nc1c(N3CCOCC3)nc(-c3cnc(N)nc3)nc12`, the “thermal shift delta Tm” value was determined as 0.53 °C.

As for `C=CC(=O)Nc1cccc(Nc2nc(Nc3ccc(OCCOC)cc3)ncc2F)c1`, the “thermal shift delta Tm” value came to 0.42 °C.

With `NC(=O)c1cnc(N[C@@H]2CCCC[C@@H]2N)nc1Nc1cccc(-n2nccn2)c1`, the “thermal shift delta Tm” value came to 0.99 °C.

Take `CNC(=O)c1cc(Oc2ccc3nc(N[C@@H]4CCCC[C@H]4O)sc3c2)ccn1`: the “thermal shift delta Tm” value is 1.16 °C.

Turning to `CCn1c2ccccc2c2cc(Nc3ccnc(NCCCN4CCOCC4)n3)ccc21`, the “thermal shift delta Tm” value amounted to 0.51 °C.

For the molecule `CCC(=O)Nc1cccc(Oc2nc(Nc3ccc(N4CCN(C)CC4)cc3OC)ncc2Cl)c1`, the “thermal shift delta Tm” value is 0.44 °C.

On to `CN1CCN(c2nc(C3=C(c4c[nH]c5ccccc45)C(=O)NC3=O)c3ccccc3n2)CC1` [Sotrastaurin], for which the “thermal shift delta Tm” value came out at 0.35 °C.

Regarding `C=CCc1ccc(O)c(-c2ccc(O)c(CC=C)c2)c1` [Honokiol], the “thermal shift delta Tm” value stood at 1.09 °C.

Source of the values: the supplement of paper PMC9694430.
